The text below walks through data of PubChem BioAssay (EPA / NIEHS).

Records with an inconclusive call do not appear. Active and inactive are the calls of the source. The calls were made as follows: active = hit-call score of the fitted dose curve at least 0.9, where 1 is the maximum; inconclusive = response in the unintended direction; inactive = score below 0.9.

Sequence of human Casein Kinase 1-delta (CK1D), CSNK1D (gene 1453) (P48730 whole entry, looked up): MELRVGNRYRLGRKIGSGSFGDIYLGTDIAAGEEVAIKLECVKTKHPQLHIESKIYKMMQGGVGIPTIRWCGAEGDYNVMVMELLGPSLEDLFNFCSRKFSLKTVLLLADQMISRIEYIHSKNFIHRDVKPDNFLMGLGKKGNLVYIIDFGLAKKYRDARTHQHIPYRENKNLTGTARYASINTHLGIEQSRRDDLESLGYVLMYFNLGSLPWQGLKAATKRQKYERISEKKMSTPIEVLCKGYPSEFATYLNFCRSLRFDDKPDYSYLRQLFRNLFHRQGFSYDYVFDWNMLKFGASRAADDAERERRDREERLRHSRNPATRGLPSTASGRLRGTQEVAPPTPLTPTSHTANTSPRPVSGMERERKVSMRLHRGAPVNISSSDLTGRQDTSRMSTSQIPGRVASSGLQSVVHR
Sequence of human Aurora Kinase A - serine/threonine-protein Kinase 6 (AurA), AURKA (gene 6790) (O14965 whole entry, looked up): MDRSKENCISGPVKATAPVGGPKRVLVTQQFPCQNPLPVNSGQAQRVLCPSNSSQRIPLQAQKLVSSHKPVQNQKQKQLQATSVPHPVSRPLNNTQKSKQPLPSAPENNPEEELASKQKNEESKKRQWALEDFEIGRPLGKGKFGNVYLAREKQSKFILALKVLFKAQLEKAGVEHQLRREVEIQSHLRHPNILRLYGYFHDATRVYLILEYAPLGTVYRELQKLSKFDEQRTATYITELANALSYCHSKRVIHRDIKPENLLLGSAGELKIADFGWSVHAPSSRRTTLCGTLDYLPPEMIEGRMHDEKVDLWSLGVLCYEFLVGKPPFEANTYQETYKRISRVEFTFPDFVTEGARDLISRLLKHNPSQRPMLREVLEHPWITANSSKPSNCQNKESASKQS
Sequence of human Caspase 4 (CASP4), CASP4 (gene 837) (P49662 whole entry, looked up): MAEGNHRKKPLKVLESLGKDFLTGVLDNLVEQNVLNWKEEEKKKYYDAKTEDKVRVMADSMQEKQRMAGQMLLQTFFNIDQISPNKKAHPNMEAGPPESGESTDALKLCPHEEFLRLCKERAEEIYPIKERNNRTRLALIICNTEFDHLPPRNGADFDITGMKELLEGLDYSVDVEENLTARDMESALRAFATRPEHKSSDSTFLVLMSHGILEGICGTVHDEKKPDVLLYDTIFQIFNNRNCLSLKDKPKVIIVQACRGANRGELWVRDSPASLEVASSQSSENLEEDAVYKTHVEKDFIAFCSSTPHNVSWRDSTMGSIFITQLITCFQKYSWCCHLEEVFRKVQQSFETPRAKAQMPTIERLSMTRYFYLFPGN

The target in one test is human AKT serine/threonine Kinase 2 (AKT2), AKT2 (gene 208) (UniProt P31751). Briefly: NVS_ENZ_hAKT2: NovaScreen (NVS) Enzymatic Assay for human AKT serine/threonine Kinase 2 (AKT2) (AID 2283141). The procedure, abridged: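 Cell-free fluorescence/electrophoretic mobility shift readout of recombinant human AKT2 activity, 1 h after chemical dosing. Duplicate primary screen at 25 uM, then singleton concentration-response up to 50 uM; loss of signal versus DMSO baseline.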
Sequence of human AKT serine/threonine Kinase 2 (AKT2), AKT2 (gene 208) (P31751 whole entry, looked up): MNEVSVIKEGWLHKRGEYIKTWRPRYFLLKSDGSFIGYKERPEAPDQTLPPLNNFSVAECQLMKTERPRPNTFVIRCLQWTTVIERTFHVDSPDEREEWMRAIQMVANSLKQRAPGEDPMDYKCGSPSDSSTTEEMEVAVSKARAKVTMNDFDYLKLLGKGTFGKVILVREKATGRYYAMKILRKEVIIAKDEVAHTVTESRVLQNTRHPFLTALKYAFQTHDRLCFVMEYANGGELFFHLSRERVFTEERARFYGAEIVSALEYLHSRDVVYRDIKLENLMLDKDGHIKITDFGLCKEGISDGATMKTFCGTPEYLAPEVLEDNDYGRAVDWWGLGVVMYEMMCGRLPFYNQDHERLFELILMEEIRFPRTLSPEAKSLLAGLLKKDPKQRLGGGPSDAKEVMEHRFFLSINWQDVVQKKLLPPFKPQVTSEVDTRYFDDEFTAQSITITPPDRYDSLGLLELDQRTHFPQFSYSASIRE
In the case of `O=C1CCCO1`, the result was inactive. Take `O=P(OCCCl)(OCCCl)OCCCl`: the outcome was inactive.

As for `C[N+](C)(C)CC1CO1` (stereo not drawn), the result was inactive. For the compound `CCCCCCCCn1sccc1=O`, the result was inactive. As for `Cc1ccc(N)c(N)c1`, the call was inactive. On the same count and under the same terms, in the case of `CN(C)C(=O)Nc1ccc(Cl)cc1` it was “inactive”; in that of `O=C(O)C1C2CCC(O2)C1C(=O)O` (stereo not drawn), “inactive”. Regarding `Cc1ccc(N=C=O)cc1N=C=O`, the compound was classed as inactive. The same measure, in the same setting: to `c1ccc(NNc2ccccc2)cc1` belongs “inactive”. As to `CCC[CH2][Sn]([Cl])([CH2]CCC)[CH2]CCC`, the call was inactive. Same read-out and setting: to `CCNS(=O)(=O)C(F)(F)C(F)(F)C(F)(F)C(F)(F)C(F)(F)C(F)(F)C(F)(F)C(F)(F)F` belongs “inactive”.

The next test concerns the target human Aurora Kinase A - serine/threonine-protein Kinase 6 (AurA), AURKA (gene 6790) (UniProt O14965). Briefly: NVS_ENZ_hAurA: NovaScreen (NVS) Enzymatic Assay for human Aurora Kinase A - serine/threonine-protein Kinase 6 (AurA) (AID 2283142). As to the method: (§1) NVS_ENZ_hAurA is a biochemical, single-readout assay that uses extracted gene-proteins in a cell-free assay. Measurements were taken 1 hour after chemical dosing in a 384-well plate.NVS_ENZ_hAurA is one of one assay component(s) measured or calculated from the NVS_ENZ_hAurA assay. It is designed to make measurements of enzyme activity, a form of enzyme reporter, as detected with fluorescence intensity signals by Fluorescence and electrophoretic mobility shift technology.Data from the assay component NVS_ENZ_hAurA was analyzed into 1 assay endpoint. This assay endpoint, NVS_ENZ_hAurA, was analyzed in the positive analysis fitting direction relative to DMSO as the negative control and baseline of activity. Using a type of enzyme reporter, loss-of-signal activity can be used to understand changes in the enzymatic activity as they relate to the gene AURKA. Furthermore, this assay endpoint can be referred to as a primary readout, because this assay has produced multiple assay endpoints where this one serves a enzymatic activity function. To generalize the intended target to other relatable targets, this assay endpoint is annotated to the kinase intended target family, where the subfamily is serine/threonine kinase.
(§2) Binding assays used specific radioligands (tritiated, iodinated) with non-radioactive competitive displacement ligands in agonist or antagonist protocols (as indicated) and various reference compounds and inhibitors to titrate specific binding to receptors and transporters. Most enzyme assays (CYPs, kinases, phosphatases, proteases, HDACs) used recombinant protein and specific substrates (fluorescence mostly, some colorimetric and radioactive) and inhibitors, followed by a biochemical separation of substrate and product. All assays for the biochemical HTS were initially run in duplicate at a single concentration (10 uM for CYP450 assays and 25 uM for all others). Assay-chemical combinations meeting a pre-defined threshold (e.g., 30% inhibition and other criteria defined below) were then run in singleton concentration-response format with maximum concentration of 20 uM for CYPs and 50 uM for all others. Each assay was run with positive and negative controls, and concurrent controls on every plate. The follow-up (secondary) screen tested active chemical-pairs in concentration series, as well as a few additional assays not tested in the primary screen, some selected negative inactives, and several cases re-run in the concentration series for confirmatory purposes.
For `Nc1ccc([N+](=O)[O-])cc1`, the compound was called inactive. With `CCN(CC)N=O`, the call was inactive.

Consider `ClCCOCCCl`, for which the outcome was inactive. Take `COc1cc(C=O)cc2c1[C@H](COC(N)=O)[C@]1(OC(C)=O)ON2C[C@H]2[C@@H]1N2C(C)=O`: the compound was called inactive.

By AC50 is commonly meant the concentration at which the activity in the assay is half-maximal. Turning to `C[C@]12C=CC3=C4CCC(=O)C=C4CC[C@H]3[C@@H]1CC[C@@H]2O`, the AC50 is 35.3 µM (active).

Regarding `CC(C)(C)C(O)(CCc1ccc(Cl)cc1)Cn1cncn1` (stereo not drawn), the compound was classed as inactive.

The target of another test is human Caspase 4 (CASP4), CASP4 (gene 837) (UniProt P49662). The experiment in a line: NVS_ENZ_hCASP4: NovaScreen (NVS) Enzymatic Assay for human Caspase 4 (CASP4) (AID 2283143). The method, boiled down:
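The cell-free assay used E. coli-expressed enzyme with a fluorogenic substrate, read 2 h after dosing. Signal loss was scored versus DMSO. Screening was in duplicate at 25 uM, then singleton concentration-response up to 50 uM.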
Consider `Oc1ccc2ccc3cccc4ccc1c2c34`, for which the AC50 was 5.26 µM (active).

In the case of `Nc1ccc(N=Nc2ccccc2)cc1`, the outcome was inactive. Turning to `Cc1ccc(N=C=O)cc1N=C=O`, the AC50 was 13.7 µM (active).

In the case of `c1ccc(NNc2ccccc2)cc1`, the compound was called inactive. For `Cc1cccc(N)c1N`, the compound was called inactive.

The target of a further test is human Caspase 8 (CASP8), CASP8 (gene 841) (UniProt Q14790). The experiment in a line: NVS_ENZ_hCASP8: NovaScreen (NVS) Enzymatic Assay for human Caspase 8 (CASP8) (AID 2283146). As to the method: NVS_ENZ_hCASP8 is a biochemical, single-readout assay that uses extracted gene-proteins from E. coli in a cell-free assay. Measurements were taken 1 hour after chemical dosing in a 96-well plate.NVS_ENZ_hCASP8 is one of one assay component(s) measured or calculated from the NVS_ENZ_hCASP8 assay. It is designed to make measurements of enzyme activity, a form of enzyme reporter, as detected with fluorescence intensity signals by Fluorescence technology.Data from the assay component NVS_ENZ_hCASP8 was analyzed into 1 assay endpoint. This assay endpoint, NVS_ENZ_hCASP8, was analyzed in the positive analysis fitting direction relative to DMSO as the negative control and baseline of activity. Using a type of enzyme reporter, loss-of-signal activity can be used to understand changes in the enzymatic activity as they relate to the gene CASP8. Furthermore, this assay endpoint can be referred to as a primary readout, because this assay has produced multiple assay endpoints where this one serves a enzymatic activity function. To generalize the intended target to other relatable targets, this assay endpoint is annotated to the protease intended target family, where the subfamily is cysteine protease.
Sequence of human Caspase 8 (CASP8), CASP8 (gene 841) (Q14790 whole entry, looked up): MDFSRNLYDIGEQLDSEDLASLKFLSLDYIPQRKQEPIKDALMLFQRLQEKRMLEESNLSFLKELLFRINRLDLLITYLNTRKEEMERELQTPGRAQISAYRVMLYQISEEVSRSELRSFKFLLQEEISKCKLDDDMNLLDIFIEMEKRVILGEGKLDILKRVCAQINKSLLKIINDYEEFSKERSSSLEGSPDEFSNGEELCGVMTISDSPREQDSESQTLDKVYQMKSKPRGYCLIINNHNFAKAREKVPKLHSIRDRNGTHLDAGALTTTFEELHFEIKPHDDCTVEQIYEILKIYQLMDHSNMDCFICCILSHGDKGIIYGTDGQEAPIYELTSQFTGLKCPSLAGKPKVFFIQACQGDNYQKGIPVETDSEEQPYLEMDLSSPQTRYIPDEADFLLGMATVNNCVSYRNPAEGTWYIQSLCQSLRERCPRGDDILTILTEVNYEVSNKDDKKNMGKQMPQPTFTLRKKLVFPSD
as §2, with “Assay-chemical combinations meeting a pre-defined threshold (e.g., 30% inhibition and other criteria defined below) were then run in singleton concentration-response format with maximum concentration of 20 uM for CYPs and 50 uM for all others.” left out
Consider `Nc1ccc([N+](=O)[O-])cc1`, for which the result was inactive. Still for that read-out and setting: in the case of `Nc1ccc(N=Nc2ccccc2)cc1` it was “inactive”. For `Clc1ccc(Cl)c(Cl)c1`, the compound was called inactive. As for `COC(=O)c1ccccc1N`, the concentration at half-maximal activity (AC50) is 11.1 µM (active).

Another test has as its target human Casein Kinase 1-delta (CK1D), CSNK1D (gene 1453) (UniProt P48730). Briefly: NVS_ENZ_hCK1D: NovaScreen (NVS) Enzymatic Assay for human Casein Kinase 1-delta (CK1D) (AID 2283148). The procedure: as §1, with “NVS_ENZ_hCK1D” for “NVS_ENZ_hAurA”, “plate.NVS_ENZ_hCK1D” for “plate.NVS_ENZ_hAurA”, “NVS_ENZ_hCK1D,” for “NVS_ENZ_hAurA,”, “CSNK1D.” for “AURKA.”
Binding assays used specific radioligands (tritiated, iodinated) with non-radioactive competitive displacement ligands in agonist or antagonist protocols (as indicated) and various reference compounds and inhibitors to titrate specific binding to receptors and transporters. Most enzyme assays (CYPs, kinases, phosphatases, proteases, HDACs) used recombinant protein and specific substrates (fluorescence mostly, some colorimetric and radioactive) and inhibitors, followed by a biochemical separation of substrate and product. All assays for the biochemical HTS were initially run in duplicate at a single concentration (10 uM for CYP450 assays and 25 uM for all others). […]
As to `CCN(CC)N=O`, the outcome was inactive. In the case of `CC(C)(O)c1cnn2c(-c3ccc(F)c(-c4c(F)cccc4C#N)c3)cnc2n1`, the outcome was inactive. Same read-out and setting: in the case of `CCNS(=O)(=O)C(F)(F)C(F)(F)C(F)(F)C(F)(F)C(F)(F)C(F)(F)C(F)(F)C(F)(F)F` it was “inactive”.

The target in the next test is human Colony Stimulating Factor 1 Receptor (CSF1R), CSF1R (gene 1436) (UniProt P07333). The experiment in a line: NVS_ENZ_hCSF1R: NovaScreen (NVS) Enzymatic Assay for human Colony Stimulating Factor 1 Receptor (CSF1R) (AID 2283150). The method, boiled down: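 Cell-free recombinant human CSF1R kinase with fluorescent substrate, product separated by electrophoretic mobility shift; read 1 h after dosing. Primary screen at 25 uM in duplicate, actives then in concentration-response up to 50 uM, relative to DMSO.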
Sequence of human Colony Stimulating Factor 1 Receptor (CSF1R), CSF1R (gene 1436) (P07333 whole entry, looked up): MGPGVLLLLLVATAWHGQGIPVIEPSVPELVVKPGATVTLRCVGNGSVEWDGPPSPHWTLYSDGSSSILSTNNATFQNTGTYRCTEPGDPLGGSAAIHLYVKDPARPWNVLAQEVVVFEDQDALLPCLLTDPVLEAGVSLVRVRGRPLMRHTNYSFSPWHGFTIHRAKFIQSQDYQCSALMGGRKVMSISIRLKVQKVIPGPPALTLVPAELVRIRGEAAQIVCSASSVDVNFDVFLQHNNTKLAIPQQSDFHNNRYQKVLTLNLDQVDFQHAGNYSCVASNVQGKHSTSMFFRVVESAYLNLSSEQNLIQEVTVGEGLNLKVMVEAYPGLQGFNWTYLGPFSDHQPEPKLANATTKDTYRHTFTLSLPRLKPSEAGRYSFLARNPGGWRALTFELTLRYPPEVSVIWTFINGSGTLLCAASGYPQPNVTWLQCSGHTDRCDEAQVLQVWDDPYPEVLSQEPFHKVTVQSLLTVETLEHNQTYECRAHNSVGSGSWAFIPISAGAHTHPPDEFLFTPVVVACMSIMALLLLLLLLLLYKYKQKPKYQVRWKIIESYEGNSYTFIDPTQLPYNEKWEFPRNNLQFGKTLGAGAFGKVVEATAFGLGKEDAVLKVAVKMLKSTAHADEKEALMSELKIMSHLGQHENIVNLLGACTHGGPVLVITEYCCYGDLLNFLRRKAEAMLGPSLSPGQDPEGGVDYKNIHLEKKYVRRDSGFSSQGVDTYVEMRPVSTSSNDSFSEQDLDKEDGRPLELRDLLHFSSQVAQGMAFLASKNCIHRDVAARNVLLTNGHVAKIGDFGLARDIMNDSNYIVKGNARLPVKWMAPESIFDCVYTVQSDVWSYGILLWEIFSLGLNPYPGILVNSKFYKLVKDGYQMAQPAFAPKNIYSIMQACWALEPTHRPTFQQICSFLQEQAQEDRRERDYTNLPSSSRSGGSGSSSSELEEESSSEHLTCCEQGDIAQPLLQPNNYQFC
For the compound `Nc1ccc([N+](=O)[O-])cc1`, the call was inactive. `CCN(CC)N=O`: the call was inactive. Regarding `COc1cc(C=O)cc2c1[C@H](COC(N)=O)[C@]1(OC(C)=O)ON2C[C@H]2[C@@H]1N2C(C)=O`, the call was inactive. Regarding `C[C@]12C=CC3=C4CCC(=O)C=C4CC[C@H]3[C@@H]1CC[C@@H]2O`, the call was inactive.
